Compound activity (PubChem)
SARS PLpro yeast: qHTS of Yeast-based Assay for SARS-CoV PLP; S. cerevisiae expressing SARS-CoV PLpro, growth rescue; Potency, µM (series often up to 32.9 µM), without a hit: at the top dose activity, positive = growth rescue, actives largely listed as activators; actives 0.19% (n = 330,000); calls by dose curve; also: 0% is about no effect; nearly all actives have a fitted effect of over 55% in size
Pf growth 48h: Primary qHTS for delayed death inhibitors of the malarial parasite plastid, 48 hour incubation | AID 504832, 2011 | P. falciparum luciferase growth in erythrocytes, 48 h | Potency, µM (top dose mostly 28.7 µM), for the others: at the highest dose activity change, negative = inhibition, usual class: inhibitors | actives 5.9% (n = 310,000); also: % is scaled to controls: 0 for no effect and ±100 for the full control effect
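First compound was added to culture medium, then infected red cells at 0.1% parasitemia and 2% hematocrit (final). After incubation at 37 C under 5% CO2, luciferase detection reagent was dispensed and light output recorded.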
Pf growth 96h: Primary qHTS for delayed death inhibitors of the malarial parasite plastid, 96 hour incubation; P. falciparum luciferase reporter growth, 96 h; Potency, µM (doses to about 28.7 µM), inactives show at the highest dose activity change, negative = inhibition, usual class: inhibitors; actives 6.9% (n = 320,000); AID 504834, 2011; also: % is scaled to controls: 0 for no effect and ±100 for the full control effect
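Cell-based qHTS: luciferase-tagged P. falciparum in erythrocytes (2% hematocrit, 0.05% parasitemia final) incubated with compounds for 96 hours, 37 C, 5% CO2; luciferase detection reagent then added and luminescence measured.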
Sm TGR block: qHTS Assay for the Inhibitors of Schistosoma Mansoni Peroxiredoxins | Schistosoma mansoni thioredoxin glutathione reductase (TGR), Q962Y6 | purified TGR, DTNB reduction, TNB absorbance 405 nm | Potency, µM (series often up to 114 µM), inactives show at the top dose activity change, negative = inhibition, usual class: inhibitors | actives 3% (n = 360,000) | AID 485364, 2010; also: % is scaled to controls: 0 for no effect and ±100 for the full control effect; nearly all actives have a fitted effect of over 60% in size
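TGR 20 nM + NADPH 100 uM (dispensed conc.), cpd preinc 15 min RT; start with NADPH (500 uM addition) then DTNB (15 mM addition). Kinetic TNB absorbance, 405 nm filter. Four-parameter Hill fit across titration.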
Active calls of the source: *; ? = inconclusive; . = no result shown. In the library only some 12% were active in any assay of this set; here they are far more common. Unless noted, calls follow the shape of the dose curve; as a rule, active = well fitted curve in the direction sought with a large enough effect; inconclusive = small, poorly fitted or top-dose-only effect, or another doubt; inactive = no such curve, though single readings can be large; an effect the other way counts as inactive or inconclusive. Potency is read from the fitted curve at half-maximal effect.

SMILES	SARS PLpro yeast	Pf growth 48h	Pf growth 96h	Sm TGR block
O=C(Cn1c(NCCO)nc2ccccc21)c1ccccc1	-1%	11%	9.3µM*	-1%
CCOC(=O)c1sc2ccccc2c1S(=O)(=O)Nc1ccc(N(C)C)cc1	.	.	.	6%
CC(C)NC(=S)NC(=O)c1ccc(Cl)cc1Cl	7.9µM*	-1%	50%	-22%
O=C(NNC(=O)c1sccc1-n1cccc1)c1ccc(Cl)cc1	2%	?	0.33µM*	-11%
CCOC(=O)c1cnn(-c2cccc(Cl)c2)c1N	-3%	55%	27%	17%
O=C(COC(=O)/C=C/c1ccco1)Nc1ccc(F)cc1Cl	0%	34%	13%	32µM*
COc1ccc(NC(=O)c2ccc(COc3ccccc3)o2)c(OC)c1	-11%	-8%	8.3µM*	-5%
CCn1cc(Cl)c(C(=O)Nc2nccs2)n1	3%	76%	81%	-1%
Oc1c(Cl)cc(Cl)cc1CNc1nccs1	1%	6%	?	-32%
O=C(NC(=S)NC1CCSC1=O)c1ccc([N+](=O)[O-])cc1 (configuration not stated)	6%	25%	10µM*	?
COc1ccc(S(=O)(=O)n2ccnc2C)c(C)c1C	-6%	32%	44%	6%
CCC(C)(C)C(=O)Nc1ncc(S(=O)(=O)c2ccc([N+](=O)[O-])cc2)s1	-4%	8.3µM*	2.9µM*	1%
O=S(=O)(c1ccc2c(c1)OCCO2)N1CCC(n2nnc3cc(C(F)(F)F)ccc32)CC1	3%	13µM*	21%	7%
CC1CCCCC1NC(=O)CNC(=O)c1ccco1 (configuration not stated)	.	-6%	-18%	-1%
CCc1ccc(-n2nc(C)c3c(C(=O)NCCc4ccc(OC)c(OC)c4)cc(C)nc32)cc1	.	.	.	10%
CN(Cc1cnccn1)C(=O)CC1C(=O)NCCN1CC(c1ccccc1)c1ccccc1 (configuration not stated)	0%	?	6%	45µM*
Cc1cccc([N+](=O)[O-])c1NC(=O)COC(=O)c1nc2nccc(C)n2n1	-3%	23%	2%	-2%
COc1ccc(NC(=O)CSc2nc3c(sc4ccccc43)c(=O)n2CCCN2CCCC2)cc1	0%	13µM*	?	0%
O=C(C[n+]1cccc(NC(=O)c2ccccc2)c1)c1ccc(NC(=O)c2ccccc2)cc1	5%	?	?	-4%
CCOc1ccc(NC(=O)CN(C)C(=O)c2cc(-c3ccncc3)nc3ccccc23)cc1OCC	2%	?	?	2%
CC1CCCCN1C(=O)c1ccc2c(c1)N(Cc1cccc(Cl)c1)C(=O)c1ccccc1S2=O (configuration not stated)	.	.	.	-4%
CCc1nc2nc(C)cc(Nc3cccc(C(F)(F)F)c3)n2n1	-3%	2.1µM*	15%	-4%
CCCOc1ccc(-c2c(C(=O)N/N=C(\C)c3ccncc3)nnn2-c2nonc2N)cc1	-2%	?	9.3µM*	0%
CCN(Cc1ccncc1)Cc1ccc(Br)cc1	0%	?	?	-1%
CCOC(=O)CCCCCC(=O)Nc1ccc2c(c1)C(=O)N([C@H](C)CO)C[C@@H](C)[C@H](CN(C)S(=O)(=O)c1cn(C)cn1)O2	9%	.	.	.
SMILES	SARS PLpro yeast	Pf growth 48h	Pf growth 96h	Sm TGR block
COc1cc(C#Cc2c(-c3cncn3C)n(C)c3ccc(-c4ccc(OC)c(OC)c4)cc23)cc(OC)c1	3%	1.3µM*	5.2µM*	-18%
COc1cccc(-n2nnc3c(=O)n(Cc4c(F)cccc4Cl)cnc32)c1	0%	8%	9.3µM*	7%
Cc1cc2c(=O)n(Cc3ccco3)c(SCC(=O)c3ccc(Cl)s3)nc2s1	3%	5.9µM*	202%	?
COc1cc(C2CC(=O)Nc3cc4c(cc32)OCCO4)cc(Br)c1OC (configuration not stated)	.	.	.	1%
Cc1ccc(-c2nn(-c3ccccc3)cc2/C=C(\C#N)C(=O)NCc2ccccc2)cc1	5%	14%	44%	-10%
CCCCCC(O)(c1ccc(OCC)cc1)C(CN1CCOCC1)c1ccccc1 (configuration not stated)	-3%	2.1µM*	?	-13%
Cc1nn(CCCC(=O)NCc2ccco2)c(=O)c2nn(-c3ccccc3)c(C)c12	2%	-22%	-8%	-13%
COc1ccc(N2CCN(C(=O)C3CCC(Cn4c(=S)[nH]c5ccccc5c4=O)CC3)CC2)cc1 (configuration not stated)	-4%	?	15%	0%
O=C(N/N=C/c1ccc([N+](=O)[O-])o1)c1cc(-c2cccc(Br)c2)nc2ccccc12	4%	?	0.83µM*	-6%
Cc1nc(NS(=O)(=O)c2ccccc2)sc1NC(=O)OCCN(C)C	2%	47%	?	32µM*
CC(=O)N1CCN(CCS(=O)(=O)c2ccc(Br)cc2)CC1	-3%	-8%	2%	?
CCc1cccc(NC(=O)c2cc3c(=O)[nH]c4ccccc4c3n2C)c1	.	.	.	-7%
COc1ccc(C2c3[nH]c4ccccc4c3CCN2C(=O)Cc2nonc2C)c(F)c1 (configuration not stated)	-2%	10µM*	?	-3%
Oc1c(C(c2ccccn2)N2CCC(Cc3ccccc3)CC2)cc(Cl)c2cccnc12 (configuration not stated)	-18%	2.9µM*	0%	3.5µM*
CC1Cc2ccccc2N1S(=O)(=O)c1nnc(NC(=O)c2ccccc2Br)s1 (configuration not stated)	.	.	.	3%
Cc1cc(C)c(C#N)c(Oc2ccc(O)cc2)n1	2%	4%	5.2µM*	-1%
CC1COc2ccccc2N1S(=O)(=O)c1ccc(Cl)cc1 (configuration not stated)	-4%	10µM*	?	0%
c1ccc(Cn2c(-c3ccco3)nc3nc4ccccc4nc32)cc1	0%	-34%	13%	?
O=C(OC1C[C@H]2CC[C@@H](C1)[N+]21CCCC1)C(O)(c1ccccc1)c1ccccc1 (some centres not stated)	.	6.7µM*	9%	.
CCOc1ccc(C(=O)NCc2cccs2)cc1	5%	17%	0.66µM*	-2%
CCN(CC)NC(=O)Nc1ccccc1	0%	10%	-11%	13%
COc1ccccc1CNC(=O)CSc1nc2nc(C)c(Cc3ccccc3Cl)c(C)n2n1	.	.	.	-5%
CCOc1ccc(CCN2C(=O)c3ccc(C(=O)O)cc3C2=O)cc1OCC	-2%	1%	62%	6%
Cc1ccc(S(=O)(=O)N2CCN(Cc3cc(C(C)(C)C)ccc3O)CC2)cc1	-7%	12µM*	?	32%
CC1(C)C/C(=N\NC(=S)Nc2ccccc2F)c2cc(O)ccc2O1	4%	13µM*	10µM*	1%
COc1ccc(NC(=O)CN2CCN(c3c(C)cccc3C)CC2)cc1	-1%	-18%	-3%	16%
CSCCC(NC(=O)c1ccco1)C(=O)Nc1ccc(C)cn1 (configuration not stated)	-1%	63%	68%	2%
COc1ccc(Nc2cc(C(=O)NCc3ccccn3)c3ccccc3n2)c(OC)c1	-4%	33%	13µM*	-2%
